Screening results (PubChem BioAssay)
An excerpt weighted towards active compounds, which were near 1.5% of everything screened.
MLL AF4-AF9 inh: MLL-AF4/AF9 protein interaction inhibition; P42568; AlphaScreen, biotin-AF4 peptide binding to FLAG-AF9; inhibition, % at 10 µM; actives 0.47% (n = 350,000);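 active = every replicate reaching a set inhibition limit, whatever the replicate mean, cut at about 25% in these data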;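 note: 0% = plate neutral control median and 100% = total signal loss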
Target sequence (P42568 whole entry, looked up): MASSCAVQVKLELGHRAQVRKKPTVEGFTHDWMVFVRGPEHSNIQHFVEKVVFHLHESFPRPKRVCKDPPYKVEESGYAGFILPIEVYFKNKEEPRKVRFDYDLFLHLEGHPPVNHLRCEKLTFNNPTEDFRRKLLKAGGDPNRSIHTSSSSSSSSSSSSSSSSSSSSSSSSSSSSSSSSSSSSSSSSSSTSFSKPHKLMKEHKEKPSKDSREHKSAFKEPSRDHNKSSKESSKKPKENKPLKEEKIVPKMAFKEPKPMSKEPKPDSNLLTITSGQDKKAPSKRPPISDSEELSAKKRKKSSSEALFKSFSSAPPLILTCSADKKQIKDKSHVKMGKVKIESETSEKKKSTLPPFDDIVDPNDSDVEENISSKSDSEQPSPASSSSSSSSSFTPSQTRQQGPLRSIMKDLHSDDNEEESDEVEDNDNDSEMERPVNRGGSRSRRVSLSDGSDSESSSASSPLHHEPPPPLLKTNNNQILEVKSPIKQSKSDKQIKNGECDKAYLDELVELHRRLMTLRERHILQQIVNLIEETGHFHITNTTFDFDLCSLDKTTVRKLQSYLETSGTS
RAD52 inh: inhibitors of human RAD52 DNA annealing. inhibition, % at 18.7 µM. recombinant RAD52 DNA annealing, FRET fluorescence. P43351. actives 0.46% (n = 360,000);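 active = every replicate showing at least 50% inhibition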
Casp6 inh: blocks human caspase-6 cleavage activity; P55212; purified caspase-6, Z-VEID-R110 cleavage fluorescence; inhibition, % at 12.5 µM; actives 0.53% (n = 350,000);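 active = mean inhibition across replicates at least about 35%, with every replicate also reaching that limit, limit read from the data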;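 note: 0% = median of neutral control wells and 100% = no fluorescence left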
miR122 inh: miR-122 inhibition in Huh7 cells; Huh7 miR-122 Renilla luciferase sensor, 48 h; neutral wells = 0, positive control = 100; activation (reporter increase), % at 12.5 µM; actives 0.3% (n = 340,000); AID 602342;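 active = mean replicate activation score at least 90 and every replicate individually at or above 90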;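 note: higher luciferase means less miR-122 activity so hits act as miR-122 inhibitors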
NSD2 HMT inh: NSD2 (human) methyltransferase inhibition | O96028 | NSD2 peptide methylation, AlphaScreen, 120 min | inhibition, % at 12.5 µM | actives 0.54% (n = 310,000); in the data active = inhibition above about 50%
Starred values were filed as active, the others as inactive; i = inactive; . = no result shown; [ ] = remark or other dose.

SMILES | MLL AF4-AF9 inh | RAD52 inh | Casp6 inh | miR122 inh | NSD2 HMT inh
O=C(O)c1ccc([N+](=O)[O-])c([N+](=O)[O-])c1 | -2 | -11 | 41* | -2 | 0
O=C1CNC[C@H]2[C@H](c3ccc(Br)cc3)[C@@H](CO)N12 | -3 | 12 | 1 | . | .
CN(C)c1ccc(/C=C2\C(=O)NC(=O)N(Cc3ccc(F)cc3)C2=O)cc1 | . | -34 | 1 | -5 | 9
COc1ccccc1CN1[C@H](CO)[C@H](c2ccccc2)C12CN(C(=O)Cc1ccccc1)C2 | 1 | 3 | 3 | . | .
O=c1[nH]c(=O)n(Cc2ccco2)c(O)c1/C=N/N1CCCCCC1 | 4 | -11 | -2 | -3 | 3
Cc1cccc(N2C(=O)NC(=O)/C(=C\C=C\c3ccco3)C2=O)c1 | -14 | -72 | 30 | . | .
O=C(Cc1cccnc1)N1CCCCN2[C@H](CO)[C@@H](c3ccc(/C=C/c4ccccc4)cc3)[C@H]2C1 | 27* | -25 | -1 | -4[16.7 µM] | .
COC(=O)[C@H]1[C@H](CO)[C@H]2Cn3c(ccc(-c4ccccc4F)c3=O)[C@@H]1N2 | -1 | -83 | -3 | . | .
CC1CN1c1cc2c(c3c1ccn3C)C1CCC2C1 (stereo not given) | 40* | 3 | 4 | 4 | .
O=C(O)[C@@H]1[C@@H](CO)[C@@H]2Cn3c(cccc3=O)[C@H]1N2C(=O)c1ccccc1 | -3 | 5 | -1 | . | .
COC(=O)[C@@H]1[C@@H](CO)[C@@H]2Cn3c(ccc(-c4ccccc4F)c3=O)[C@H]1N2Cc1ccncc1 | 2 | 107* | -1 | 6[16.7 µM] | .
OCCNc1c2c(nc3ccccc13)CCCC2 | . | . | . | -5 | 0
O=C1NC(=O)C(=Cc2ccc(Sc3ccccc3)o2)C(=O)N1 | 2 | -23 | 5 | -3 | 8
CN1CCN(c2ccc([N+](=O)[O-])c3no[n+]([O-])c23)CC1 | 2 | i | 15 | -35 | 97*
C/C=C/c1ccc(C2[C@@H]3CN(C(=O)c4cnccn4)C[C@H]2N3)cc1 (stereo not given in full) | -5 | 18 | 0 | . | .
Cc1ccc(OP(=O)(Nc2cccc(C)c2)Oc2ccc(C)cc2)cc1 | -2 | -17 | -5 | 187* | 0
Cc1c(N=Nc2c(O)[nH]c(=O)[nH]c2=O)c(=O)n(-c2ccccc2)n1C | -3 | -84 | 41* | 5 | -6
O=C(COC(=O)Cc1ccccc1)Nc1cc(S(=O)(=O)N2CCCCC2)ccc1Cl | 2 | -12 | 71* | . | 0
O=C(Cc1ccccc1)N1CCCCN2[C@H](CO)[C@@H](c3ccc(C#Cc4ccccc4)cc3)[C@@H]2C1 | -6 | -14 | 1 | -11[16.7 µM] | .
CN1C(=O)/C(=C/C=C/c2ccco2)C(=O)NC1=S | -2 | i | 76* | . | .
O=C1NC(=O)N(c2ccccc2)C(=O)/C1=C/C=C/c1ccco1 | 4 | -128 | 21 | -2 | .
CCCN1[C@@H]2c3ccc(-c4ccc(F)cc4)c(=O)n3C[C@H]1[C@H](CO)[C@H]2C(=O)OC | 0 | 57* | 0 | -1[16.7 µM] | .
CC=Cc1ccc2n(c1=O)C[C@H]1[C@H](CO)[C@@H](C(=O)OC)[C@@H]2N1CC1CCOCC1 (mixture of isomers) | 0 | -8 | 1 | . | .
O=C(Cc1ccccc1)N1C[C@H]2[C@@H](c3ccccc31)[C@H](CO)N2Cc1ccccc1 | 2 | 8 | 1 | -8[16.7 µM] | .
COc1ccc(NP(=O)(Oc2ccc(Cl)cc2)Oc2ccc(Cl)cc2)cc1OC | 2 | 9 | -1 | 136* | 0
O=C1CNC[C@H]2[C@@H](c3ccc(Br)cc3)[C@@H](CO)N12 | -4 | 19 | 0 | . | .
O=C1CNC[C@@H]2[C@@H](c3ccc(Br)cc3)[C@@H](CO)N12 | -4 | 1 | 0 | . | .
C=Cc1cc(OC)c2c(c1)c(=O)oc1c2cc(OC)c2c(O)ccc(C3OC(C)C(O)C(C)(O)C3O)c21 (stereo not given) | -4 | 23 | 53* | -8 | .
O=C(Cc1ccncc1)N1CCCCN2[C@H](CO)[C@H](c3ccc(-c4ccncc4)cc3)[C@@H]2C1 | -7 | -64 | 3 | 39[16.7 µM] | .
